Results published in PMC13494018.
Unmarked numbers belong to inactive results. How the calls were made is not given here.

B1: design_486_d4f32670-1303-4d79-8413-1b14cb3eff50_521_dldesign_0_cycle1_af2pred (protein)
chain: DAAALAARTARAIRDQAVRTVAAEEGPEAAEIARAAGEAVLAGDFEEGRRLAERVGRARAFVLSNVESIALLVEG
B2: design_486_d4f32670-1303-4d79-8413-1b14cb3eff50_897_dldesign_0_cycle1_af2pred (protein)
chain: NPQGEAAVRYAEIAARARRLAEEARAAGREELAAEFQRIAEAARAALRRAVAANVAGEDRSEELVAEAERLERELEELERRFR
B3: design_486_d4f32670-1303-4d79-8413-1b14cb3eff50_1561_dldesign_0_cycle1_af2pred (protein)
chain: SEVEEKAKELAEKALALVKTGTGEAEAKKLLAAAPPEVVIQAIKVAAEKAKAEGPEMAAYANKLAAAANQALLEKN
B4: design_486_d4f32670-1303-4d79-8413-1b14cb3eff50_969_dldesign_0_cycle1_af2pred (protein)
chain: AQAERDAAARKIAAAHLNHAAKVAEALAKEAKDPKVKKKLKEAAKKAKELAKEAAKGNAAEAGEKAVEAAKLLAEARRLYEEDK
B5: design_486_d4f32670-1303-4d79-8413-1b14cb3eff50_394_dldesign_0_cycle1_af2pred (protein)
chain: AEANVALGKRMLEAGKKLAEETKELAKKAKKGEDKEGAKEAAKVALAFAETLELVAEGVPEIAEELKKAAKELKEAAEKALKAAKAA
B6: design_486_d4f32670-1303-4d79-8413-1b14cb3eff50_788_dldesign_0_cycle1_af2pred (protein)
chain: MREEAERVRRRAEEVEELAAKASPAVAAQVRARARAARTFAEAALRSPDPELAAQAVAAAEANVEAAEQLLAADA
B7: design_486_d4f32670-1303-4d79-8413-1b14cb3eff50_1569_dldesign_0_cycle1_af2pred (protein)
chain: NAQAKAFLDQGKAKMEAGKALIKEGKYEEAAAEFTRAYSYFLAAAGLARAAGDKALAAEAEKAAKEAEALAKEAKA
B8: design_486_d4f32670-1303-4d79-8413-1b14cb3eff50_1391_dldesign_0_cycle1_af2pred (protein)
chain: DARLKKAAELLKKHTEAVLKGPVHPEAKLATAEVAIESAQGIYKAGADDAEVKAAAKEALAAAKELKERAEKELAAAEAAAAAA
B9: design_486_d4f32670-1303-4d79-8413-1b14cb3eff50_300_dldesign_0_cycle1_af2pred (protein)
chain: SELDEELLERAKRLLETAKAAGAAGDKETVQQALGEAVELAAEAQRHRDVVSEETWQAIQQALNTAAQHAIAL
B10: design_486_d4f32670-1303-4d79-8413-1b14cb3eff50_402_dldesign_0_cycle1_af2pred (protein)
chain: ADEEKVKQAKKLAEEALRLAKEDPEKAKKKLEEAAKLAAASPAALEILLSVAGELYRINPEVGKAARQAFATAATAIV
B11: design_486_d4f32670-1303-4d79-8413-1b14cb3eff50_135_dldesign_0_cycle1_af2pred (protein)
chain: EREEEVERRREEVVRAAELVAAIARAVGDEETARLAEEAKRLAEEGGEEGVERARELVREAMVRIAKRLAEKS
B12: design_486_d4f32670-1303-4d79-8413-1b14cb3eff50_1573_dldesign_0_cycle1_af2pred (protein)
chain: SLEEAKKKAKEVTEKGKEDLATLKEIAVQAAKQGQLAGAQAALNSAKVVAKATAEEVAKLVGPEAGEKALKEGEALVKEAKKEVEKAA
B13: design_486_d4f32670-1303-4d79-8413-1b14cb3eff50_1517_dldesign_0_cycle1_af2pred (protein)
chain: AEAEKIIKEAKALAKEAKALAAQGAALDPAIAVIAAAAAAAAASAEKMVKENGEAKAEDAKKLLEVAKTLLEQAKAALEAALAAAA
B14: design_486_d4f32670-1303-4d79-8413-1b14cb3eff50_1519_dldesign_0_cycle1_af2pred (protein)
chain: DEVAKLVDETAAAARAAVAAAARTAAAGTPEQSAALSSLMVATLQAVGDAYRALTDPAEAKAAAEKARALAEELAARTAEIQA
B15: design_486_d4f32670-1303-4d79-8413-1b14cb3eff50_1586_dldesign_0_cycle1_af2pred (protein)
chain: AEERAAAIARATLAGSLALMRTMSPEDAIRLMEVLADILLSNPLTREYGERVAELARRAREEGPAAAEEAIREGAEIGEELRAA
B16: design_486_d4f32670-1303-4d79-8413-1b14cb3eff50_760_dldesign_0_cycle1_af2pred (protein)
chain: EAEEAARRARELAERARAARDAGLADPAKANEALGVALDAMRELAEIAERYPEVAEVAREAARVAAEAATALAKQAAAYYAAQRA
B17: design_486_d4f32670-1303-4d79-8413-1b14cb3eff50_1137_dldesign_0_cycle1_af2pred (protein)
chain: MEEAEEVMRRTFELAREARELRAEAERLAKLAEESGEAAPEAAAARAKAEEKVAEARRLGEEYPGAAALAEGTLAG
B18: design_486_d4f32670-1303-4d79-8413-1b14cb3eff50_1537_dldesign_0_cycle1_af2pred (protein)
chain: AAAAAAARALALAEEAAAALPPDAGARVREMVRRAVALLEAGDAGAAIQTLLDAIRYGTAAARAIDPARAATVANALTRAIVAISAAA
B19: design_486_d4f32670-1303-4d79-8413-1b14cb3eff50_1336_dldesign_0_cycle1_af2pred (protein)
chain: DAAAQAKAVAEKGVELIKKADPETGKKVGELVEKGAASANAASLLLEAAQLAAEAAKKKGWTPEMRQGVHLLLLASSLAHQAAVAAA
B20: design_486_d4f32670-1303-4d79-8413-1b14cb3eff50_1357_dldesign_0_cycle1_af2pred (protein)
chain: GMSEELAKELAEKVTKALAAASKAAAAALANPAVAAQANALLAQAVDYALKFQEAAKKDVEEAKKEAEKAIAAANELKALAAAA
B21: design_486_d4f32670-1303-4d79-8413-1b14cb3eff50_1613_dldesign_0_cycle1_af2pred (protein)
chain: AAAYKKAVAALDAVVAEAAAISEGAGLIATNIKTQGLTQGAAAKDPAEAAKIVEAALKLATDSVTKYVESSAALR
B22: design_486_d4f32670-1303-4d79-8413-1b14cb3eff50_798_dldesign_0_cycle1_af2pred (protein)
chain: GVQALAAATLEAMELAKKIGANEAVRNLGAALAVAGTRHPELAPEFTKRVEELLKLAKEAAKGDKEEAAKLVAEEARKLRDAALAA
B23: design_486_d4f32670-1303-4d79-8413-1b14cb3eff50_1359_dldesign_0_cycle1_af2pred (protein)
chain: AAAAADRAFAITKATAEASMKLMETMTAESALKLGETVAAILRAMAKAYPAHAAELNALADKVEATAKAVAEAKK
B24: design_486_d4f32670-1303-4d79-8413-1b14cb3eff50_819_dldesign_0_cycle1_af2pred (protein)
chain: SLEELRRKAVRKAQEAMATASKVAIAAKAAGDAATAAKANELLVKAQEALKEAVEGKNVEEALRRAEELLEEAKKLAKE
B25: design_486_d4f32670-1303-4d79-8413-1b14cb3eff50_567_dldesign_0_cycle1_af2pred (protein)
chain: DTVVANALAAQLVLEAIGLAAAGNIEEALKKLREAAKVASPESAAVLEAAARTIAEEGLPPEEAVAVFNAALAVVQKNAIAAA
B26: design_486_d4f32670-1303-4d79-8413-1b14cb3eff50_1495_dldesign_0_cycle1_af2pred (protein)
chain: AAALAAAEAKAKAYIEKVKALDPELGKKTAEAVKKGVKSTPETAAALGNEVTAAAPEEAKPYVAAAIAQAILANALS
B27: design_486_d4f32670-1303-4d79-8413-1b14cb3eff50_1562_dldesign_0_cycle1_af2pred (protein)
chain: MEEREKVAESMKKMLDAIGEIAAAETGEEGKKMAEEAKKEVEEAAKKGLSPEEIAAVANKKAAEILKVTMAAARAK
B28: design_486_d4f32670-1303-4d79-8413-1b14cb3eff50_565_dldesign_0_cycle1_af2pred (protein)
chain: MTEEELIQRTADANVRQVRRVAVEEGLEAGRRQLELNVKSLESVGATEIAAEMERRAEAALAEAAAELARRAAE
B29: design_486_d4f32670-1303-4d79-8413-1b14cb3eff50_440_dldesign_0_cycle1_af2pred (protein)
chain: AGKEIAKKMGKAVAERLAKQAPSVAEEAKKAAEAIEKGDYEEAKKEAEKALEIGKKNPKEYKVVKAGVETLKVLADAIAAS
B30: design_486_d4f32670-1303-4d79-8413-1b14cb3eff50_1067_dldesign_0_cycle1_af2pred (protein)
chain: ANAAQIKAAAQAAYKSAKEIAEEALELAKEGKKEEAEKKLKGAEKLGEIAAALAAQYGAAGDPAEGAALAKDIKEYLKEAKKELEKL
B31: design_486_d4f32670-1303-4d79-8413-1b14cb3eff50_973_dldesign_0_cycle1_af2pred (protein)
chain: DPAERAAEFRRRAEEVAAIYLAAAQANPAMAPVMAANVLATMRAWAAVWADNPAVAAAALEVGREAAARIA
B32: design_486_d4f32670-1303-4d79-8413-1b14cb3eff50_1615_dldesign_0_cycle1_af2pred (protein)
chain: DGYIQLAIAYANAAANRASPEVAPKLREVAELAKKGATDPEALKKAIELAKKLAKEVPEVADLLEKAVEYLKEALKAVE
B33: design_486_d4f32670-1303-4d79-8413-1b14cb3eff50_721_dldesign_0_cycle1_af2pred (protein)
chain: MNLYESTLLVAEGAIQTAQQAAELATDPAIKAQAKELKERAQEIRDRVKARGTATNEEGQEAVRLLNQASKLLAQAK
B34: design_486_d4f32670-1303-4d79-8413-1b14cb3eff50_845_dldesign_0_cycle1_af2pred (protein)
chain: SAAEQQLQQAKGYITLANAIARDPNPTPEQLQLAKEAAQQAIKLAEQVEKAVGEKGKEVKKQAEEALAKVQALL
B35: design_486_d4f32670-1303-4d79-8413-1b14cb3eff50_194_dldesign_0_cycle1_af2pred (protein)
chain: GVEEAYDVAKALAEQAIKANAADPEAKKKAEEALKKAEEAYKNAPKIDPAEAAYKIMKEAAKAAKQYLAAVAK
B36: design_486_d4f32670-1303-4d79-8413-1b14cb3eff50_1473_dldesign_0_cycle1_af2pred (protein)
chain: GSMAAAAAAEAARRAALLAEAQAKMNEASKAAIEATKTDPAKAKYYNEALALYQEAAALANDGSKYEEAKEKLKEGDKLMEKV
B37: design_486_d4f32670-1303-4d79-8413-1b14cb3eff50_1479_dldesign_0_cycle1_af2pred (protein)
chain: AEATQLLSEAIDLAKEIEENKKKATPEVAKIYDEALEEANKAMNLAAKASVADAATAAKLIAEAKKELEKAKELYEKAKKLEKE
B38: design_486_d4f32670-1303-4d79-8413-1b14cb3eff50_1043_dldesign_0_cycle1_af2pred (protein)
chain: AAEKEAEAARLERLMQAYVAAAMAGAARVTGNEATAAAQLAKARALDPEVAGELEAAVLADPQAALAEALERARAAEERLRALREE

Target: CD276, Q5ZPR3
Sequence (Q5ZPR3 whole entry): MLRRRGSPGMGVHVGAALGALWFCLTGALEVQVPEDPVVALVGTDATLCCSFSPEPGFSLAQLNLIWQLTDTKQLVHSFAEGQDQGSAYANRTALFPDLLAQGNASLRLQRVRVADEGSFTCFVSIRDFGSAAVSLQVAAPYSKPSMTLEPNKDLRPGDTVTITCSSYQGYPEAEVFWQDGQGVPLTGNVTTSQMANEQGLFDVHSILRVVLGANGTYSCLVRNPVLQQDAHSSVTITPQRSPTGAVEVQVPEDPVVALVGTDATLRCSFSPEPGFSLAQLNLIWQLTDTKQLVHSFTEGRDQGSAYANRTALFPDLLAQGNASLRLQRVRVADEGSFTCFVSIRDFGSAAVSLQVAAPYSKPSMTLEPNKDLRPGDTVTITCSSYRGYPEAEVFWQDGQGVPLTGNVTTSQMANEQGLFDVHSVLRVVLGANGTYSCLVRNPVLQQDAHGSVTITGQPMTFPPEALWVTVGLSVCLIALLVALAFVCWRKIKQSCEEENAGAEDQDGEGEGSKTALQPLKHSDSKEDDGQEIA

Row | Binder | binding in a display sort
1 | B1 | not found
2 | B2 | not found
3 | B3 | not found
4 | B4 | not found
5 | B5 | not found
6 | B6 | not found
7 | B7 | not found
8 | B8 | not found
9 | B9 | not found
10 | B10 | not found
11 | B11 | not found
12 | B12 | not found
13 | B13 | not found
14 | B14 | binds (active)
15 | B15 | not found
16 | B16 | not found
17 | B17 | not found
18 | B18 | not found
19 | B19 | not found

Row | Binder | binding in a display sort
20 | B20 | not found
21 | B21 | not found
22 | B22 | not found
23 | B23 | not found
24 | B24 | not found
25 | B25 | not found
26 | B26 | not found
27 | B27 | not found
28 | B28 | not found
29 | B29 | not found
30 | B30 | not found
31 | B31 | not found
32 | B32 | not found
33 | B33 | not found
34 | B34 | not found
35 | B35 | not found
36 | B36 | not found
37 | B37 | not found
38 | B38 | binds (active)
